Results taken from the supplement of paper PMC12350171.
Where a name gives a salt, the structure may show the parent alone. Unmarked numbers belong to inactive results.

Key:
Conditions in all cases: 20 µM
[1] = system: Salmonella enterica typhimurium; assay: growth AUC normalised to DMSO control (fraction of control); higher = less growth inhibition, active = hit call of the paper
In short: (§1)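 For the AUC endpoint, growth curves were integrated by the trapezoidal rule up to the exponential-to-stationary transition and normalised to DMSO controls on the same plate. The curves came from OD578 readings taken hourly for 24 h, in three biological replicates. Pathogens had been passaged anaerobically twice and inoculated at an OD578 of 0.01 into pre-reduced mGAM plates carrying 20 μM compound and 1% DMSO, sealed with breathable membranes. Medium for Haemophilus parainfluenzae also contained hemin and NAD.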

Shigella flexneri = assay: as above
In short: as §1

Vibrio cholerae = assay: as above
In short: as §1

[2] = system: Yersinia pseudotuberculosis; assay: as above
In short: as §1

P. vulgatus RND KO = assay: growth AUC normalised to DMSO control (median) (fraction of control); higher = less growth inhibition, active = hit call of the paper
In short: (§2)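 Each strain went through two overnight passages under anaerobic conditions before growth in mGAM in 96-well plates, starting at OD578 0.01, with each compound from the approved-drug library at 20 μM and 1% DMSO. Inside an anaerobic incubator, OD578 was recorded every hour for 24 h. Growth curves were cut off at entry into stationary phase, and the area under the curve was calculated by the trapezoidal rule and normalised to vehicle wells on the same plate. Reported values are medians of three biological replicates.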

P. vulgatus WT = assay: as above
In short: as §2

[3] = system: S. enterica typhimurium WT; assay: as above
In short: as §2

[4] = system: S. enterica typhimurium tolC KO; assay: as above
In short: as §2
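Wherever growth AUC normalised to DMSO control (median) is given: active when median AUC fell below 0.1.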

Row | Compound | growth AUC normalised to DMSO control [1] | growth AUC normalised to DMSO control (Shigella flexneri) | growth AUC normalised to DMSO control (Vibrio cholerae) | growth AUC normalised to DMSO control [2] | growth AUC normalised to DMSO control (P. vulgatus RND KO) | growth AUC normalised to DMSO control (P. vulgatus WT) | growth AUC normalised to DMSO control [3] | growth AUC normalised to DMSO control [4]
1 | CCCCNC(=O)NS(=O)(=O)c1ccc(C)cc1 [Tolbutamide] | 1.01 | 0.995 | 0.956 | 0.998 | 1.02 | 1.04 | 0.996 | 1
2 | CNCC(O)c1ccc(O)c(O)c1 (stereo unspecified) [Racepinephrine hydrochloride] | 1.03 | 1.02 | 1.09 | 1.04 | 1.01 | 1 | 1.01 | 1
3 | NCCc1ccc(O)c(O)c1 [Dopamine hydrochloride] | 1.02 | 1.05 | 0.989 | 1.01 | 1.03 | 1.02 | 1 | 0.99
4 | Cc1ccc(N(CC2=NCCN2)c2cccc(O)c2)cc1 [Phentolamine hydrochloride] | 1.03 | 1.01 | 1.02 | 0.975 | 1 | 0.991 | 0.999 | 0.99
5 | CN(C)c1ccc(O)c2c1C[C@H]1C[C@H]3[C@H](N(C)C)C(=O)C(C(N)=O)=C(O)[C@@]3(O)C(=O)C1=C2O [Minocycline hydrochloride] | 0.00774 (active) | 0.0229 (active) | 0.0305 (active) | 0.0367 (active) | 0.0156 (active) | 0.0185 (active) | 0.0116 (active) | 0.00184 (active)
6 | c1ccc(C2CN3CCSC3=N2)cc1 (stereo unspecified) [Tetramisole hydrochloride] | 1.01 | 1.03 | 1.01 | 1.01 |  |  |  | 
7 | O=c1[nH]cc(F)c(=O)[nH]1 [5-fluorouracil] | 0.842 (active) | 0.745 (active) | 0.942 | 0.927 | 0.0695 (active) | 0.0782 (active) | 0.809 | 0.806
8 | O=S(=O)(O)c1cc(O)ccc1O [Ethamsylate diethylammonium salt] | 1 | 0.998 | 0.999 | 1.01 | 0.99 | 0.994 | 1 | 0.999
9 | CCOCCn1c(N2CCCN(C)CC2)nc2ccccc21 [Emedastine difumarate] | 0.995 | 0.997 | 0.992 | 0.996 | 1.03 | 1.05 | 1 | 0.989
10 | CC(C)NC[C@@H](O)COc1ccc(CC(N)=O)cc1 [(R,+) Atenolol] | 1.01 | 1.06 | 1.07 | 1.02 | 1.04 | 1.01 | 1.02 | 0.986
11 | Cn1ccnc1S [Methimazole] | 1.01 | 1.02 | 1.02 | 1.01 | 0.996 | 1.01 | 1 | 0.988
12 | O=C(O)CCC(=O)c1ccc(-c2ccccc2)cc1 [Fenbufen] | 0.999 | 0.99 | 0.87 | 0.986 | 1.01 | 0.994 | 1 | 0.993
13 | O=C1C(CC[S+]([O-])c2ccccc2)C(=O)N(c2ccccc2)N1c1ccccc1 (stereo unspecified) [Sulfinpyrazone] | 0.996 | 1 | 1 | 0.971 | 1 | 1.01 | 0.998 | 0.985
14 | CC(C)NC(=N)NC(=N)Nc1ccc(Cl)cc1 [Proguanil hydrochloride] | 0.959 | 0.962 | 0.985 | 0.992 | 1 | 1.01 | 0.988 | 0.984
15 | CN(C)CCOC(C)(c1ccccc1)c1ccccn1 (stereo unspecified) [Doxylamine succinate] | 0.982 | 1.01 | 1 | 0.996 | 0.981 | 0.993 | 0.986 | 0.999
16 | Nc1nc(Cl)nc2c1ncn2[C@H]1C[C@H](O)[C@@H](CO)O1 [Cladribine] | 0.985 | 0.949 | 0.982 | 1 | 1.01 | 1.02 | 0.915 | 0.911
17 | COc1ccccc1N1CCN(CCCNc2cc(=O)n(C)c(=O)n2C)CC1 [Urapidil hydrochloride] | 1.01 | 0.992 | 0.984 | 1 | 0.976 | 0.976 | 1 | 0.992
18 | CNCC[C@@H](Oc1ccccc1C)c1ccccc1 [Tomoxetine hydrochloride] | 1.01 | 1.02 | 1.01 | 1 | 0.954 | 0.969 | 0.996 | 0.974
19 | CC1c2cccc(O)c2C(O)=C2C(=O)C3(O)C(O)=C(C(N)=O)C(=O)C(N(C)C)C3C(O)C21 (stereo unspecified) [Doxycycline hydrochloride] | 0.00452 (active) | 0.00494 (active) | 0.018 (active) | 0.0395 (active) | 0.012 (active) | 0.00631 (active) | 0.00375 (active) | 0.00276 (active)
20 | CN1CCC(=C2c3ccccc3CCc3sccc32)CC1 [Pizotifen malate] | 0.992 | 0.976 | 0.873 (active) | 0.998 | 0.965 | 0.973 | 0.994 | 0.963
21 | c1ccc(CC2=NCCN2)cc1 [Tolazoline hydrochloride] | 1.01 | 1.02 | 1.02 | 1.01 | 1.02 | 1.07 | 0.987 | 1.01
22 | C=C1c2c(Cl)ccc(O)c2C(O)=C2C(=O)[C@]3(O)C(O)=C(C(N)=O)C(=O)[C@@H](N(C)C)[C@@H]3[C@@H](O)[C@H]12.O=C(O)c1cc(S(=O)(=O)O)ccc1O [Meclocycline sulfosalicylate] | 0.00503 (active) | 0.015 (active) | 0.0396 (active) | 0.0398 (active) | 0.0142 (active) | 0.022 (active) | 0.0103 (active) | 0.00967 (active)
23 | O=C(NCCNCC(O)COc1ccc(O)cc1)N1CCOCC1 (stereo unspecified) [Xamoterol hemifumarate] | 0.969 | 0.945 | 0.98 | 0.993 | 0.991 | 0.982 | 1.01 | 0.99
24 | COc1cc(NS(=O)(=O)c2ccc(N)cc2)nc(OC)n1 [Sulfadimethoxine] | 1.02 | 1.01 | 1.02 | 0.987 | 0.994 | 1.04 | 1 | 0.99
25 | C[C@]12CCC(=O)C=C1CC[C@@H]1[C@@H]2C(=O)C[C@@]2(C)[C@H]1CC[C@]2(O)C(=O)CO [Cortisone] | 0.993 | 0.945 | 0.983 | 0.982 | 0.994 | 1 | 1 | 0.995
26 | C(=C\c1ccccc1)/CN1CCN(C(c2ccccc2)c2ccccc2)CC1 [Cinnarizine] | 0.986 | 0.925 | 0.895 | 0.976 | 1.01 | 1 | 0.997 | 0.965
27 | CC[N+](CC)(CC)CCOc1cccc(OCC[N+](CC)(CC)CC)c1OCC[N+](CC)(CC)CC [Gallamine triethiodide] | 1 | 1.02 | 1.01 | 1.02 | 1.02 | 1.02 | 1.01 | 1.01
28 | CC[N+](CC)(CC(=O)Nc1c(C)cccc1C)Cc1ccccc1 [Denatonium benzoate] | 1.01 | 1.02 | 1.03 | 0.982 | 1.05 | 1.09 | 0.999 | 1.01
29 | COc1ccc2c(c1)c(CC(=O)OCC(=O)O)c(C)n2C(=O)c1ccc(Cl)cc1 [Acemetacin] | 0.979 | 0.965 | 0.985 | 0.985 | 0.855 | 0.866 | 0.993 | 0.969
30 | O=C1OCCN1/N=C/c1ccc([N+](=O)[O-])o1 [Furazolidone] | 0.391 (active) | 0.0191 (active) | 0.0449 (active) | 0.842 (active) | 0.0122 (active) | 0.00859 (active) | 0.459 | 0.609
